Measurements reported in PubChem BioAssay.
Active and inactive are the calls of the source. Unless noted, how the calls were made is not given here.

Legend:
[1] = test system: Wnt5a (protein binding on small-molecule microarray); assay: small molecules binding Wnt5a protein – biophysical, small-molecule microarray, 635/667 nm fluorescence, primary screen (AID 1142); details: 635 nm fluorescence, higher = more signal;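 further: fluorescence read at 667 nm with signal to noise per printed feature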
[2] = ATP-based viability of Huh7 replicon cells – cell-based, CellTiter-Glo luminescence, basal, 48 h, cytotoxicity control for HCV replication inhibitor project, primary screen (AID 1143); details: higher = more signal, called active from +8 up or from −8 down;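 further: Huh7 hepatoma cells carrying a hepatitis C replication reporter with no stimulus; test concentration not given here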
[3] = Pseudomonas biofilm growth suppression – PAO1 strain, BacTiter-Glo luminescence, LB-PBS, primary screen (AID 1144); details: P. aeruginosa PAO1 biofilm, 12 h, higher = more signal
[4] = basal CRE-LacZ reporter activity in PC12 – cell-based, unstimulated, primary screen (AID 1145); details: no forskolin, luminescence, 4.5 h, higher = more signal, called active from +8 up or from −8 down
[5] = forskolin-driven CRE-LacZ activity in PC12 – cell-based, CRE-LacZ reporter, forskolin-stimulated, primary screen (AID 1146); details: luminescence, 4.5 h, higher = more signal, called active from +8 up or from −8 down;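 further: PC12 cells with 6xCRE LacZ reporter stimulated by forskolin 10 µM; beta-galactosidase reporter signal reflecting CREB driven transcription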
[6] = biological target: Streptavidin (Streptomyces avidinii) (UniProt P22629); assay: compounds binding control protein streptavidin – biophysical, small-molecule microarray, 635/667 nm fluorescence, artefact control for SMM compound annotation, primary screen (AID 1147); details: higher = more signal;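 further: signal reflects streptavidin binding to arrayed compounds as a control protein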
Streptavidin (Streptomyces avidinii), sequence (P22629 whole entry, looked up): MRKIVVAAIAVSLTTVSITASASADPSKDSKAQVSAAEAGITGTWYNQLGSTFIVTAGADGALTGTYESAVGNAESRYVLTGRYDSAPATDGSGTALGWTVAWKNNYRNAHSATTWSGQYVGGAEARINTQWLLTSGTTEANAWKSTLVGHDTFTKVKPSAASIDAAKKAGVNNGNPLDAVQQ

[7] = probe aInhba binding on compound microarray – biochemical, small-molecule microarray, 635/667 nm fluorescence, primary screen (AID 1148); details: higher = more signal;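 further: score merges 667nm spot fluorescence with signal-to-noise for antibody binding to printed compounds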
Torsin-1A (Homo sapiens) [8] = biological target: Torsin-1A (Homo sapiens) (UniProt O14656); assay: TOR1A wild-type binding on microarray – cell lysate, small-molecule microarray, lysate, 635/667 nm, primary screen (AID 1149); details: COS7 hTOR1A-WT lysate, 635 nm fluorescence, higher = more signal
Torsin-1A (Homo sapiens), sequence (O14656 whole entry, looked up): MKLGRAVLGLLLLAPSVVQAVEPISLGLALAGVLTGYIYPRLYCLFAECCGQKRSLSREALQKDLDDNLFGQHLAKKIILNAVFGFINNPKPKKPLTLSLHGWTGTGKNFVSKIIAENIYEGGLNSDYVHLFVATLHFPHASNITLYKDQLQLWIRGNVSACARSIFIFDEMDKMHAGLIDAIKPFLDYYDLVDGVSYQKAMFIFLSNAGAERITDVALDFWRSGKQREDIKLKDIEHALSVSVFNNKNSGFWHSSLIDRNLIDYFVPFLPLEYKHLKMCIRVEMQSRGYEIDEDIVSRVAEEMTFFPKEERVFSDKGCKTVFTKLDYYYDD

Torsin-1A (Homo sapiens) [9] = biological target: Torsin-1A (Homo sapiens) (UniProt O14656); assay: torsin A mutant lysate binding on microarrays – cell lysate, small-molecule microarray, COS7 lysate, 635/667 nm fluorescence, primary screen (AID 1150); details: COS7 hTOR1A mutant lysate, 635 nm fluorescence, higher = more signal;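 further: score pools 667 nm emission and signal to noise measuring lysate protein binding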
[10] = test system: Sonic hedgehog protein (Shh); assay: Sonic hedgehog microarray binding compounds – biochemical, small-molecule microarray, 635/667 nm fluorescence, primary screen (AID 1151); details: 635 nm fluorescence, higher = more signal;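 further: Shh protein binding to compounds spotted on small-molecule microarray slides; score combines spot fluorescence intensity with signal-to-noise across triplicate slides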
[11] = optical density shifts of acrAB sulA E. coli – strain DRC41, OD650, 48 h, E. coli filamentation inducer project, primary screen (AID 1152); details: higher = more signal, called active from +8 up or from −8 down;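 further: E. coli MC1000 strain DRC41 lacking acrAB efflux pump and sulA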
[12] = probe aLefty1 binding on compound microarray – biochemical, small-molecule microarray, 635/667 nm fluorescence, primary screen (AID 1153); details: higher = more signal;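 further: score merges spot fluorescence with signal-to-noise ratio from the scanned slide images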
[13] = plasmodial surface anion channel blockers, osmotic lysis – cell-based, P. falciparum Indochina, OD700, 1 h, primary screen (AID 1154); details: P. falciparum Indochina infected RBC osmotic lysis, higher = more signal, called active from +8 up or from −8 down
[14] = plasmodial surface anion channel blockers, osmotic lysis – cell-based, P. falciparum Indochina, OD700, 2 h, primary screen (AID 1155);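 further: lysis reports solute entry through the parasite surface anion channel PSAC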; details: P. falciparum Indochina infected erythrocytes, higher = more signal, called active from +8 up or from −8 down
[15] = changes in parasitized red cell lysis, either direction – P. falciparum Indochina, OD700, 3 h, PSAC antagonist project, primary screen (AID 1156); details: P. falciparum-infected erythrocytes, osmotic lysis, higher = more signal, called active from +8 up or from −8 down
[16] = plasmodial surface anion channel blockers, osmotic lysis – cell-based, P. falciparum Indochina, OD700, 18 h, primary screen (AID 1157); details: P. falciparum Indochina infected erythrocytes, osmotic lysis OD700, 18 h; higher = more signal, called active from +8 up or from −8 down
[17] = S6 kinase pathway phospho-S6 level changes – cell-based, A549, cytoblot, luminescence, serum-stimulated, primary screen (AID 1158); details: 5 h, higher = more signal;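 further: serum-stimulated A549 lung adenocarcinoma cells; signal is phosphorylated S6 detected by cytoblot immunostaining with HRP secondary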
[18] = biological target: NADPH oxidase 2 (Homo sapiens) (UniProt P04839); assay: compounds shifting NOX2 Amplex Red fluorescence – cell-based, HEK293-NOX2, PMA-stimulated, NOX inhibitor project, primary screen (AID 1159); details: 45 min, higher = more signal, called active from +8 up or from −8 down; further: test concentration not given here
NADPH oxidase 2 (Homo sapiens), sequence (P04839 whole entry, looked up): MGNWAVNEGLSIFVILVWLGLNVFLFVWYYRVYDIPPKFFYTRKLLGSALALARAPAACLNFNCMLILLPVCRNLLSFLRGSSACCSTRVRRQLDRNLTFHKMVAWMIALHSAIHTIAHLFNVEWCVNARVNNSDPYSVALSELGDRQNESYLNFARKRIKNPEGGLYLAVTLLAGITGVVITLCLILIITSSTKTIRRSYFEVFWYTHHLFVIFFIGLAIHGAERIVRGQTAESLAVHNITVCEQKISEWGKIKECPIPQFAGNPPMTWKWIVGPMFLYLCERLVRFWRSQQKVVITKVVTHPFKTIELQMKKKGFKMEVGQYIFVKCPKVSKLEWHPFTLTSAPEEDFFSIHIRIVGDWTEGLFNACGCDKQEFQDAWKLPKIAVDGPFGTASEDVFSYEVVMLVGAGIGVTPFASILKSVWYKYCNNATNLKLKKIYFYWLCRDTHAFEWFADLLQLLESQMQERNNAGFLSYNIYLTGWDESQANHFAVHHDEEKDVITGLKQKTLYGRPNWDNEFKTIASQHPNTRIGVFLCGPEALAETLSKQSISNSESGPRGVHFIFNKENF

[19] = biological target: NADPH oxidase 4 (Homo sapiens) (UniProt Q9NPH5); assay: compounds shifting NOX4 Amplex Red fluorescence – cell-based, HEK293-NOX4, tetracycline-induced, NOX inhibitor project, primary screen (AID 1160); details: HEK293-NOX4, Amplex Red H2O2 fluorescence, 45 min; higher = more signal, called active from +8 up or from −8 down
NADPH oxidase 4 (Homo sapiens), sequence (Q9NPH5 whole entry, looked up): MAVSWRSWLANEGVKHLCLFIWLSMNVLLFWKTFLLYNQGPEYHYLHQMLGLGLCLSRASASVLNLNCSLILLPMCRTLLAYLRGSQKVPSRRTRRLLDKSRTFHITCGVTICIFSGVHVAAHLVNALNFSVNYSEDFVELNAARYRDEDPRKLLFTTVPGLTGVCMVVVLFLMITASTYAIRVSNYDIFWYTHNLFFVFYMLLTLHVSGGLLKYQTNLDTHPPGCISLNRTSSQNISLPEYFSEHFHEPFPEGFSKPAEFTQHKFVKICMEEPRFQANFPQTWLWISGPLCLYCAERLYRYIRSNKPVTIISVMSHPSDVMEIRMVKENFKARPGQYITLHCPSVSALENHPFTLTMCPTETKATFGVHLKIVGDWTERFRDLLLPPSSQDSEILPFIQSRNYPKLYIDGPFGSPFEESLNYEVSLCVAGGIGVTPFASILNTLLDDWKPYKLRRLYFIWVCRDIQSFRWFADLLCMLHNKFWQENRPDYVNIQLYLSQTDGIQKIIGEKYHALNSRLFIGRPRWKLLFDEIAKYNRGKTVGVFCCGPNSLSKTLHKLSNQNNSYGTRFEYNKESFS

[20] = biological target: NADPH oxidase 5 (Homo sapiens) (UniProt Q96PH1); assay: compounds shifting NOX5 Amplex Red fluorescence – cell-based, HEK293-NOX5, NOX inhibitor project, primary screen (AID 1161); details: HEK293-NOX5, ionomycin, 45 min, higher = more signal
NADPH oxidase 5 (Homo sapiens), sequence (Q96PH1 whole entry, looked up): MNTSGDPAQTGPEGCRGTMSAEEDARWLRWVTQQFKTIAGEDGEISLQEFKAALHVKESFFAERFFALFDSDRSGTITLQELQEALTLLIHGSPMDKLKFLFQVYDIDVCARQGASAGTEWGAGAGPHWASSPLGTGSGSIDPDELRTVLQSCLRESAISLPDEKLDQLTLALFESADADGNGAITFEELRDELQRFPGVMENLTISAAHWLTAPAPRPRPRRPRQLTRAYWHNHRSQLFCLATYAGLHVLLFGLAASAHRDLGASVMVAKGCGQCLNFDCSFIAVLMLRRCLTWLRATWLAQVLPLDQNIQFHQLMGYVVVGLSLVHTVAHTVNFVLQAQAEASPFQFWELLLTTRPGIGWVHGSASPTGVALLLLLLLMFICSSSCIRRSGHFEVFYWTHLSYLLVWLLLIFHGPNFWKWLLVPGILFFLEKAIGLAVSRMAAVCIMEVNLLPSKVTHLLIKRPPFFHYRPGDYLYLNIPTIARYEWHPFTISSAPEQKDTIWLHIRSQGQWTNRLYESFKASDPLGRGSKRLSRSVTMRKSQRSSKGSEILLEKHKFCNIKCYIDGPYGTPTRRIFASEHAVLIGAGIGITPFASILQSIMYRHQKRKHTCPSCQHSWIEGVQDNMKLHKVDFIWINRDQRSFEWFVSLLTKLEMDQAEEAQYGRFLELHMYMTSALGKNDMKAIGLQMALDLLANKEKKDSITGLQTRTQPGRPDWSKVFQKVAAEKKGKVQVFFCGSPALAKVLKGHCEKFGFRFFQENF

Row | Structure (SMILES) | composite z-score [1] | z-score [2] | z-score [3] | z-score [4] | z-score [5] | composite z-score [6] | composite z-score [7] | composite z-score (Torsin-1A (Homo sapiens) [8]) | composite z-score (Torsin-1A (Homo sapiens) [9]) | composite z-score [10] | z-score [11] | composite z-score [12] | z-score [13] | z-score [14] | z-score [15] | z-score [16] | z-score [17] | z-score [18] | z-score [19] | z-score [20]
1 | O=C(NCc1ccc(F)cc1)[C@H]1C[C@H]2C(=O)N3CCC[C@H]3C(=O)N2[C@H]1c1ccc(O)cc1 | -0.216 | -2.87 (inactive) | 0.893 (inactive) | 1.24 (inactive) | -0.677 (inactive) | -1.32 | -0.443 | 0.264 | 0.202 | 0.546 | 1.84 (inactive) | -0.491 | 1.25 (inactive) | -0.989 (inactive) | -3.27 (inactive) | -1.66 (inactive) | 0.505 | -1.35 (inactive) | -0.184 (inactive) | 0.601
2 | CC(C)C[C@@H]1NC(=O)[C@@]23C(=O)N[C@@H](Cc4ccccc4)C2[C@H](C)[C@@]2(C)O[C@H]2C3/C=C/C/C=C\CNC(=O)CNC1=O (stereo not given in full) | -0.0717 | -1.91 (inactive) | 0.0738 (inactive) | -1.05 (inactive) | -0.767 (inactive) | 0.228 | -0.179 | -0.507 | 0.939 | 0.214 | -0.815 (inactive) | -0.0832 | 0.917 (inactive) | 0.0107 (inactive) | -0.023 (inactive) | 0.329 (inactive) | 0.208 | 1.82 (inactive) | 1.2 (inactive) | -0.441
3 | CC(C)C(CO)N1C(=O)[C@@H]2C3C(=O)OCCC/C=C\[C@H]3OC23C=CCN(Cc2ccccc2)C(=O)[C@@H]13 (stereo not given in full) | 0.0204 | -0.294 (inactive) | 2.31 (inactive) | 0.601 (inactive) | 0.312 (inactive) | -1.14 | 0.0212 | 0.662 | 0.825 | 0.855 | 0.83 (inactive) | -0.0035 | 1.12 (inactive) | 0.405 (inactive) | 1.12 (inactive) | 0.503 (inactive) | 0.186 | 1.25 (inactive) | 0.838 (inactive) | 2.26
4 | COCCOC(=O)N1C(=O)[C@@]2(c3cc(C#CCCO)ccc31)[C@H](C(N)=O)[C@H]1C(=O)O[C@H](c3ccccc3)[C@H](c3ccccc3)N1[C@@H]2c1ccccc1OCCO | 0.119 | -3.54 (inactive) | 0.00875 (inactive) | 0.0695 (inactive) | -0.29 (inactive) | 0.612 | 0.017 | 0.69 | 0.791 | 1.13 | -0.3 (inactive) | -0.147 | 12.2 (active) | 2.47 (inactive) | 1.99 (inactive) | 0.68 (inactive) | 1.02 | 1.51 (inactive) | 0.755 (inactive) | 0.594
5 | CC(C)NC(=O)[C@@]1(C)c2ccccc2C(=O)N(Cc2ccccc2)[C@H]1c1ccc(CO)cc1 | -0.442 | -2.24 (inactive) | 0.0156 (inactive) | -0.592 (inactive) | -1.08 (inactive) | -1.23 | -0.312 | 0.654 | 1.39 | 0.504 | 1.31 (inactive) | -0.0796 | 4.68 (inactive) | -0.883 (inactive) | -0.171 (inactive) | -0.851 (inactive) | 1.64 | -1.34 (inactive) | 0.485 (inactive) | 0.872
6 | C=CCOC(=O)[C@H]1[C@@H]2C(=O)O[C@@H](c3ccccc3)[C@@H](c3ccccc3)N2[C@@H](c2ccc(OCCOC(=O)[C@H]3C[C@H]4C(=O)N[C@@H](CC(C)C)C(=O)N4[C@H]3c3ccc(O)cc3)cc2)[C@]12C(=O)Nc1ccccc12 | 0.809 | -0.351 (inactive) | -1.22 (inactive) | -0.26 (inactive) | 0.146 (inactive) | 0.137 | 0.0544 | 0.739 | 1.18 | 2.06 | 0.324 (inactive) | 0.13 | 1.64 (inactive) | 0.998 (inactive) | 3.83 (inactive) | 0.964 (inactive) | 0.758 | 1.2 (inactive) | 0.776 (inactive) | 1.4
7 | CC(C)[Si](C#CCCc1ccccc1)(O[C@H](c1ccccc1)c1cn(Cc2ccccc2)nn1)C(C)C | 0.21 | -1.12 (inactive) | -0.778 (inactive) | -0.0989 (inactive) | -0.105 (inactive) | 1.61 | -0.179 | 0.5 | 0.484 | 0.814 | 1.09 (inactive) | 0.188 | 1.36 (inactive) | 0.308 (inactive) | -0.329 (inactive) | 0.53 (inactive) | 0.534 | -0.967 (inactive) | -0.899 (inactive) | -3.17
8 | CC=CC(O)C1C=CC2C(=O)NC(=O)C2N1Nc1ccc(Cl)cc1Cl (stereo not given) | -0.242 | 0.323 (inactive) | 0.101 (inactive) | -0.133 (inactive) | 0.467 (inactive) | 0.0171 | -0.176 | 0.34 | 0.0964 | 0.443 | -1.56 (inactive) | 0.169 | 0.76 (inactive) | 0.786 (inactive) | 0.0682 (inactive) | 1.29 (inactive) | -0.637 | -1.35 (inactive) | -4.61 (inactive) | -3.02
9 | COC(=O)[C@H](Cc1ccccc1)N1CC2=CCCC=C[C@@H]2[C@H]1[C@H](O)Cc1ccccc1 | -0.0279 | -1.02 (inactive) | 1.09 (inactive) | 2.4 (inactive) | 1.07 (inactive) | 0.916 | -0.0332 | -0.214 | -0.371 | 0.848 | -0.53 (inactive) | 0.315 | 1.31 (inactive) | 0.492 (inactive) | 0.429 (inactive) | 0.256 (inactive) | -0.232 | -0.286 (inactive) | -0.477 (inactive) | -0.647
